# Test results published in PubChem BioAssay (NCATS).
# Results filed as inconclusive are left out. The source made the active and inactive calls. The call rests on the fitted dose curve; in most records, active means well fitted curve in the direction sought with a large enough effect; inconclusive means small, poorly fitted or top-dose-only effect, or another doubt; inactive means no such curve, though single readings can be large; an effect the other way counts as inactive or inconclusive.
# What was measured:
# [1] = Confirmatory screen GU Rhodamine qHTS for Zika virus inhibitors qHTS (AID 1347157); further: potency means the concentration at half of the fitted maximal effect; nearly all actives have a fitted effect of over 70% in size
# How it was run: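 Noncovalent NS2B hydrophilic domain/NS3 protease complex (25 nM final) in 10 mM Tris-HCl pH 8.0, 0.01% Tween 20, preincubated 15 min with compounds (up to 114 microM), then 1.5 microM Rhodamine110 substrate. Fluorescence change over 15 min fitted to 4-parameter Hill.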
# [2] = ZIKV-mCherry secondary qHTS for Zika virus inhibitors (AID 1347158); further: potency means the concentration at half of the fitted maximal effect
# How it was run: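 Read-out is percent infection: mCherry-positive Vero cells (nuclear-proximal intensity >450 RFU, 3 SD above negative controls) counted by high-content imaging of Hoechst-stained, PFA-fixed wells after 48-72 h with ZIKV-mCherry at MOI 1 and compound.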
# [3] = system: Zika virus NS2B-NS3 protease (unlinked complex); test: Primary screen GU Rhodamine qHTS for Zika virus inhibitors: Unlinked NS2B-NS3 protease assay (AID 1347159); further: nearly all actives have a fitted effect of over 60% in size; further: potency means the concentration at half of the fitted maximal effect
# How it was run: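 Enzyme 25 nM in Tris-HCl pH 8.0 + 0.01% Tween 20; compounds up to 114 microM, 15 min RT dark; + Rhod110 substrate 1.5 microM; read t0 and 15 min; delta fluorescence → % inhibition → 4-parameter Hill fit.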
# [4] = system: Zika virus NS2B-NS3 protease (linked construct); test: Primary screen NINDS Rhodamine qHTS for Zika virus inhibitors (AID 1347160); further: nearly all actives have a fitted effect of over 55% in size; further: potency means the concentration at half of the fitted maximal effect
# How it was run: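 Enzyme (25 nM, linked NS2B-NS3) was preincubated 15 min with compound in 10 mM Tris-HCl pH 8.0, 0.01% Tween 20. Rhodamine110 substrate (1.5 microM) was then added and fluorescence read at start and after 15 min.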
# [5] = Confirmatory screen NINDS Rhodamine qHTS for Zika virus inhibitors (AID 1347161); further: potency means the concentration at half of the fitted maximal effect; nearly all actives have a fitted effect of over 60% in size
# How it was run: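 Aprotinin served as in-plate control. Conditions: 25 nM linked NS2B-NS3, pH 8.0 Tris buffer, titrated compounds, 15 min preincubation and 15 min reaction with 1.5 microM Rhod110 substrate at room temperature.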
# [6] = system: Zika virus NS2B-NS3 protease (linked); test: 384 well plate NINDS AMC confirmatory qHTS for Zika virus inhibitors (AID 1347163); further: nearly all actives have a fitted effect of over 50% in size; further: potency means the concentration at half of the fitted maximal effect
# How it was run: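 Enzyme (5, 30 or 60 nM final) first met test compounds for ~15 min. The AMC-tagged peptide Ac-VKTGKR-AMC followed at 30 microM. Fluorescence was then recorded at 25 min and scaled against no-enzyme and no-inhibitor wells.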
# [7] = Vero cells viability qHTS for Zika virus inhibitors (AID 1347167)
# How it was run: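 qHTS titration; 24-48 h compound exposure, 37 degrees C/5% CO2; DMEM, 4% FBS; CellTiter Glo ATP luminescence.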
# [8] = system: Zika virus NS2B-NS3 protease (linked construct); test: Confirmatory screen NINDS AMC qHTS for Zika virus inhibitors (AID 1347152); further: potency means the concentration at half of the fitted maximal effect; nearly all actives have a fitted effect of over 70% in size
# How it was run: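 Linked NS2B-NS3 protease, 1 nM, in 10 mM Tris-HCl pH 8.0, 0.01% Tween 20; compounds preincubated 15 min at room temperature. Nle-KRR-AMC 10 microM (Km 18.3 µM); 15-min fluorescence change (340/450 nm) fitted to 4-parameter Hill.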
# [9] = system: Zika virus NS2B-NS3 protease (unlinked complex); test: Confirmatory screen GU AMC qHTS for Zika virus inhibitors (AID 1347153); further: nearly all actives have a fitted effect of over 70% in size;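 on Potency: enzyme at 25 nM with substrate at 10 µM below its Km of 18.3 µM; potency means the concentration at half of the fitted maximal effect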
# How it was run: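 Fluorescence change (ex 340/em 450 nm) over 15 min, ~20% substrate conversion, normalized to no-inhibitor and no-enzyme controls, then Hill-fitted. Unlinked protease at 25 nM; AMC peptide 10 µM.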
SMILES,Potency [1],Potency [2],Potency [3],Potency [4],Potency [5],Potency [6],outcome [7],Potency [8],Potency [9]
COc1cccc(OC)c1-c1cc(C(=O)N[C@@H](CC(C)C)C(=O)O)nn1-c1ccnc2cc(Cl)ccc12,17.5 µM (active),inactive,22.4 µM (active),10 µM (active),12.4 µM (active),31.6 µM (active),inactive,–,–
CCC(C)/C=C(C)/C=C/C1=CC2=CC(=O)C(C)(O)C(OC(C)=O)C2CO1 (stereo unspecified),30.6 µM (active),–,14.1 µM (active),inactive,34.3 µM (active),–,–,–,–
COc1cc(Nc2nc3ccccc3nc2NS(=O)(=O)c2cccc(NC(=O)c3ccc(C)c(OC)c3)c2)cc(OC)c1,1.39 µM (active),–,–,7.94 µM (active),1.97 µM (active),inactive,inactive,13.9 µM (active),–
CCc1nnc(NS(=O)(=O)c2ccc(NC(=S)NC(=O)/C=C/c3ccc(F)cc3)cc2)s1,2.78 µM (active),–,3.16 µM (active),3.16 µM (active),2.78 µM (active),–,inactive,19.7 µM (active),–
COc1ccc(C2C(C(=O)O)C(C(=O)O)C2c2ccc(OC)cc2O[C@@H]2O[C@H](CO)[C@@H](O)[C@H](O)[C@H]2O)c(O[C@@H]2O[C@H](CO)[C@@H](O)[C@H](O)[C@H]2O)c1 (stereo partly specified),9.26 µM (active),–,7.94 µM (active),inactive,11.7 µM (active),–,–,–,–
C=C1C2CCC3C(CCC4[C@@]3(C)CCC[C@@]4(C)C(=O)O)(C2)[C@@H]1OC(=O)/C(C)=C\C (stereo partly specified),6.81 µM (active),–,6.31 µM (active),10 µM (active),6.07 µM (active),39.8 µM (active),inactive,21.5 µM (active),–
O=C1NC(=O)/C(=C/c2cccc(C(F)(F)F)c2)S1,4.41 µM (active),–,2.51 µM (active),3.55 µM (active),3.93 µM (active),100 µM (active),–,17.5 µM (active),–
COc1cc(Nc2ccc([N+](=O)[O-])cc2C(=O)O)cc2ccccc12,1.97 µM (active),–,2.24 µM (active),2.82 µM (active),2.21 µM (active),2.82 µM (active),inactive,15.6 µM (active),–
O=C(O)CC/C=C\C[C@H]1CO[C@@H](c2ccccc2Cl)O[C@H]1c1ccccc1O,31.2 µM (active),–,inactive,–,44.1 µM (active),–,–,–,–
COc1cc2c(c(O)c1OC/C=C(\C)CC/C=C(/C)CCC=C(C)C)CN(C(CCC(=O)O)C(=O)O)C2=O (stereo unspecified),3.41 µM (active),6.31 µM (active),2 µM (active),7.94 µM (active),2.71 µM (active),8.91 µM (active),inactive,27.1 µM (active),34.1 µM (active)
C=C1CCC2C(C)(C)CCC[C@]2(C)[C@H]1CC/C(C)=C/C(=O)O (stereo partly specified),11.1 µM (active),–,3.55 µM (active),5.62 µM (active),4.94 µM (active),2 µM (active),inactive,44.1 µM (active),39.3 µM (active)
COc1cc2c(c(OC)c1O)C(c1ccc(O)cc1)C1C(=O)OC3C(COC(=O)C1=C2)OC(CO)(OC1OC(COC(=O)/C=C/c2ccc(OC4OC(C)C(O)C(O)C4O)cc2)C(O)C(O)C1O)C3O (stereo unspecified),7.44 µM (active),–,inactive,–,7.44 µM (active),–,–,–,–
Cc1cc(C)c2nc(-c3ccccn3)cc(C(=O)Nc3ccc(S(=O)(=O)Nc4onc(C)c4C)cc3)c2c1,2.78 µM (active),inactive,2 µM (active),2.24 µM (active),3.12 µM (active),5.01 µM (active),inactive,22.1 µM (active),–
Cc1ccccc1NC(=O)Nc1ccc(CN2C(=O)N([C@@H](CC(C)C)C(=O)N[C@@H](CC(=O)O)c3ccccc3)C(=O)C2(C)C)cc1,35 µM (active),inactive,31.6 µM (active),7.08 µM (active),27.8 µM (active),10 µM (active),inactive,–,inactive
CC1(C)[C@H]2C[C@H](C/C=C\CCCC(=O)O)[C@@H](NC(=O)c3csc4ccc(O)cc34)[C@@H]1C2,24.8 µM (active),–,14.1 µM (active),inactive,31.2 µM (active),–,–,–,–
O=C(O)C1(c2ccc(-c3ccc(Cl)c(Cl)c3)c(F)c2)CC1,11.1 µM (active),–,7.94 µM (active),8.91 µM (active),6.98 µM (active),14.1 µM (active),inactive,44.1 µM (active),44.1 µM (active)
O=C(Nc1ccccc1)Nc1ccc(-c2ccc(C(=O)C3CCCC3C(=O)O)cc2)cc1 (stereo unspecified),4.94 µM (active),–,5.01 µM (active),3.55 µM (active),3.93 µM (active),inactive,inactive,27.8 µM (active),35 µM (active)
